{
  "source": "PubChem BioAssay AID2155",
  "about": "(National Center for Advancing Translational Sciences (NCATS), 2009)",
  "note": "Activity calls are given as the source filed them. The call rests on the fitted dose curve.",
  "data": [
    {"target": "Polyunsaturated fatty acid lipoxygenase ALOX15 (Homo sapiens) (UniProt P16050)", "sequence (P16050 whole entry, looked up)": "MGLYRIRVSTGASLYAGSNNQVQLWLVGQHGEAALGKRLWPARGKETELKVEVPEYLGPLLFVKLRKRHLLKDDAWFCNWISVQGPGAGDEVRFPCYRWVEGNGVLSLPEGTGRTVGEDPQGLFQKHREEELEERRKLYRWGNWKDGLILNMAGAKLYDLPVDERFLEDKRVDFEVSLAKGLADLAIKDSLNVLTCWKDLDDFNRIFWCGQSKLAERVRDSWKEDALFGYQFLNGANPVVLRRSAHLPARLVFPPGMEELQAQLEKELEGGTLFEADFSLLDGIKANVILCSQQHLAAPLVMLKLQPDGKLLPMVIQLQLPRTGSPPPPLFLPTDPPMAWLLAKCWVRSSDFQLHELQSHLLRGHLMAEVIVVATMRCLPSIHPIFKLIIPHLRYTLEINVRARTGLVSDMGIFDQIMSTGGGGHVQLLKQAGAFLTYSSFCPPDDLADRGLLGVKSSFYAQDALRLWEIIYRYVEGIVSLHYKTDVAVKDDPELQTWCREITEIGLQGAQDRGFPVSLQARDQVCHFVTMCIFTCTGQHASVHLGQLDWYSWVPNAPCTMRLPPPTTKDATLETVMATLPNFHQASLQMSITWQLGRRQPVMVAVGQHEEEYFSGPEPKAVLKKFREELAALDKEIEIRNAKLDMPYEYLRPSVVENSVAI", "test": "Cuvette-Based Assay fo Inhibitors of 15-hLO-1 (15-human lipoxygenase 1): Series 1 - Round 1", "settings": "purified 15-hLO-1, cuvette UV 234 nm product formation", "description": "Assay Provider: Holman, T.R., University of California, Santa Cruz Screening Center PI: Austin, Christopher P. Screening Center: NIH Chemical Genomics Center Human lipoxygenase 15hLO-1 is a member of the closely related lipoxygenase family of enzymes which catalyze the site-specific oxidation of arachidonic acid to various hormone precursor molecules and as such is a candidate for drug development in a variety of disease areas, such as cancer and inflammation. The enzyme activity of 15hLO-1 was determined by a direct measurement of product formation by monitoring the absorbance at 234 nm in a 2 mL cuvette. IC50 values of inhibitors were obtained by measuring the enzymatic rate at a variety of concentrations (Carroll et al, Segraves et al). A purified preparation of human 15hLO-1 was supplied by Professor Ted Holman, University of California, Santa Cruz. This assay is includes some confirmation and follow-up compounds for related primary screening assay AID 887. The follow-up compounds focus on analogues of current lead 15hLO-1 inhibitor series.\nFor control experiments, 2 mL of substrate buffer (7 uM arachidonic acid / 25 mM HEPES / 0.01% (v/v) Triton X-100, pH 7.5) was aliquoted in a cuvette with a magnetic stir bar. After equilibrium was ensured, an aliquot of inhibitor solvent was added (DMSO or MeOH), and equilibrium was once again assured. The reaction was started by adding enzyme to the cuvette and the reaction was followed until completed. The inhibition experiments were performed as above, except the actual inhibitory compound was added instead of vehicle. To achieve an IC50, typically 5 concentrations of the inhibitor were studied. If the inhibitor concentration was constant, then five different reaction volumes were used. Step \\ Parameter \\ Value \\ Description 1; UV-Vis; 234 nm; Equilibration 2; Reagent; 2 mL; Substrate buffer 3; UV-Vis; 234 nm; Equilibration 4; Reagent; varies; Compound 5; UV-Vis; 234 nm; Equilibration 6; Reagent; 50-200 nM; Enzyme 15hLO-1 7; UV-Vis; 234 nm; Enzymatic reaction Step \\ Notes 1. Blank cuvette to air. 2. 7 uM AA, 25 mM HEPES, 0.01% Triton X-100, pH 7.5. 3. No change in absorbance ensured. 4. Compound vehicle or compound in various concentrations depending on potency. 5. No change in absorbance ensured. 6. Enzyme concentration to achieve reaction rate between 0.02 and 0.04 AU/s. 7. Enzymatic reaction visualized until completion.", "values": [
      {"molecule": "OCC#CCSc1nnc(-c2cccc3ccccc23)o1", "Potency": "1000 nM (active)"},
      {"molecule": "O=C(OCC#CCSc1nnc(-c2cccc3ccccc23)o1)c1ccc(Cl)cc1", "Potency": "18 nM (active)"},
      {"molecule": "COc1ccc(C(=O)OCC#CCSc2nnc(-c3cccc4ccccc34)o2)cc1", "Potency": "22 nM (active)"},
      {"molecule": "O=C(OCC#CCNc1nnc(-c2cccc3ccccc23)o1)c1cccs1", "Potency": "1000 nM (active)"},
      {"molecule": "O=C(OCC#CCSc1nnc(-c2cccc3ccccc23)s1)c1cccs1", "Potency": "25000 nM (active)"},
      {"molecule": "O=C(OCC#CCSc1nnc(-c2cccc3ccccc23)o1)c1cnc[nH]1", "Potency": "1000 nM (active)"},
      {"molecule": "O=C(NCC#CCSc1nnc(-c2cccc3ccccc23)o1)c1cccs1", "Potency": "1000 nM (active)"},
      {"molecule": "O=C(OCC#CCSc1nnc(-c2cccc3ccccc23)o1)c1ccc(Br)cc1", "Potency": "16 nM (active)"},
      {"molecule": "N#Cc1nc(-c2cccc3ccccc23)oc1NCC#CCOC(=O)c1cccs1", "Potency": "25000 nM (active)"},
      {"molecule": "CC(C)Nc1oc(-c2cccc3ccccc23)nc1C#N", "Potency": "190 nM (active)"},
      {"molecule": "C=CCNc1nnc(-c2cccc3ccccc23)o1", "Potency": "1000 nM (active)"}
    ]}
  ]
}
